This is a sample that favours compounds with a hit; in the whole collection about 12% have one here.
LASV entry inh = Lassa virus entry inhibition | Lassa virus pseudotype entry inhibition, cell reporter | Potency, µM (series often up to 37.9 µM), hits mostly inhibitors | actives 1.2% (n = 300,000) | AID 540256; calls by dose curve; tested in HEK293 cells; note: nearly all actives have a fitted effect of over 50% in size
Shiga toxin inh = blocks Shiga toxin action in Vero cells | inhibition, % at 38.7 µM | AID 2315 | Vero cells, Shiga toxin protein synthesis inhibition reporter | actives 9.2% (n = 290,000); in the data active = inhibition mostly above about 28%, no sharp cut-off; inactive = mostly below about 43%
MARV entry inh = blocks Marburg virus binding to or entry into cells. Marburg virus pseudotyped entry inhibition, cell reporter. Potency, µM (titrated, usually from 37.8 µM), actives largely listed as inhibitors. actives 1.8% (n = 300,000). AID 540276; calls by dose curve; tested in HEK293 cells
CHX counter = affects cycloheximide protein synthesis inhibition readout, counter-screen; cell reporter, cycloheximide protein synthesis inhibition counterscreen; max response, %; actives 12% (n = 300,000); in the data active = max response mostly above about 13%, no sharp cut-off; inactive = mostly below about 14%; note: read at 38.3 µM for the half of the compounds with a filed dose
A number is an active result.

What do the screens show for `N#C/C(=C/c1ccc(C(=O)O)cc1)C(=O)NCc1ccccc1`?
LASV entry inh: inactive; Shiga toxin inh: inactive; MARV entry inh: inactive; CHX counter: inactive

Results for O=C(/C=C/c1cccc([N+](=O)[O-])c1)NC(=S)Nc1ccc(CN2CCOCC2)cc1 ?
LASV entry inh: inconclusive; Shiga toxin inh: inactive; MARV entry inh: inactive; CHX counter: inactive

What do the screens show for `O=C(NC1CCCCC1)C(c1ccc(O)cc1)N(C(=O)c1cnccn1)c1cccc(F)c1` (centres undefined)?
LASV entry inh: inconclusive; Shiga toxin inh: inactive; MARV entry inh: inactive; CHX counter: inactive

Results for Cc1ccc(-n2cnc3cc(C(=O)NCc4ccccc4Cl)ccc32)c(C)c1 ?
LASV entry inh: inactive

What do the screens show for `CCCCCN1CC(O)=C(c2nc3ccccc3[nH]2)C1=N`?
LASV entry inh: inactive; Shiga toxin inh: inactive; MARV entry inh: inconclusive; CHX counter: 36

What do the screens show for `NS(=O)(=O)c1ccc(N/C=C\C(=O)c2ccc3ccccc3c2)cc1`?
LASV entry inh: inactive; Shiga toxin inh: inactive; MARV entry inh: inconclusive; CHX counter: 31

Results for CC(C)(C)CC(=O)NC(=S)Nc1ccccc1C(F)(F)F ?
LASV entry inh: inactive; Shiga toxin inh: inactive; MARV entry inh: inactive; CHX counter: inactive

How did Cc1ccc(NCc2ccccc2F)cc1 do in these assays?
LASV entry inh: inactive; Shiga toxin inh: 28.6; MARV entry inh: inactive; CHX counter: inactive

Results for CCCNC(=O)NC1CCCc2ccccc21 (centres undefined) ?
Shiga toxin inh: inactive; CHX counter: inactive

What do the screens show for `O=C(NCCN1CCOCC1)c1noc2c1CCc1ccccc1-2`?
LASV entry inh: inactive; Shiga toxin inh: 70.7; MARV entry inh: inactive; CHX counter: 49.2

How did CC(=O)c1csc(COc2ccccc2)n1 do in these assays?
Shiga toxin inh: inactive; CHX counter: 16.6

What do the screens show for `Cc1cccc(C)c1NC(=O)COC(=O)c1c2c(nc3ccccc13)/C(=C\c1ccc3c(c1)OCO3)CCC2`?
LASV entry inh: inconclusive; Shiga toxin inh: 44.4; MARV entry inh: inactive; CHX counter: 18.2

How did O=S(=O)(c1ccc(F)cc1)c1snnc1-c1ccccc1 do in these assays?
LASV entry inh: inconclusive; Shiga toxin inh: inactive; MARV entry inh: inconclusive; CHX counter: inactive

How did Cc1sc2ncnc(N3CCC(C(=O)Nc4cc(S(C)(=O)=O)ccc4Cl)CC3)c2c1C do in these assays?
LASV entry inh: inactive; MARV entry inh: inconclusive

Results for C=CCn1cnc2c(NCc3ccccc3)ncnc21 ?
LASV entry inh: inactive; Shiga toxin inh: 90.5; MARV entry inh: inconclusive; CHX counter: 49.8

Results for COc1ccc(/C=C2\SC(=O)N(CCNC(=O)CCS(=O)(=O)c3ccc(C)cc3)C2=O)cc1 ?
LASV entry inh: inconclusive; Shiga toxin inh: 110; MARV entry inh: inactive; CHX counter: 70

Results for COc1cccc(NC(=O)CSc2cc(C)[nH]c(=O)n2)c1 ?
LASV entry inh: inactive

Results for O=C(NNc1nc2c(F)cccc2s1)c1ccccc1 ?
Shiga toxin inh: inactive; CHX counter: inactive

How did N#C/C(=C\Nc1ccc2c(c1)OCCO2)c1nc2ccccc2[nH]1 do in these assays?
LASV entry inh: inactive; Shiga toxin inh: inactive; MARV entry inh: inconclusive; CHX counter: 60

How did CCOC(=O)c1c(N)sc(-c2ccccc2)c1C do in these assays?
LASV entry inh: inactive; Shiga toxin inh: 68.0; MARV entry inh: inactive; CHX counter: 33.6

Results for Cc1c(CCOC(=O)c2cccc([N+](=O)[O-])c2)sc[n+]1CC(=O)c1ccccc1 ?
Shiga toxin inh: inactive; CHX counter: inactive

What do the screens show for `c1ccc(-c2noc(-c3cccc4ccccc34)n2)nc1`?
LASV entry inh: inconclusive; Shiga toxin inh: 41; MARV entry inh: inconclusive; CHX counter: 43

Results for COC(=O)c1cccc(C(=O)Oc2cccc(Br)c2)n1 ?
LASV entry inh: inactive; Shiga toxin inh: inactive; MARV entry inh: inactive; CHX counter: inactive

What do the screens show for `O=C(O)Cn1ncc2ccccc2c1=O`?
LASV entry inh: inactive; Shiga toxin inh: inactive; MARV entry inh: inactive; CHX counter: inactive

What do the screens show for `O=C(/C=C/Nc1ccc(Br)cc1F)c1ccccc1`?
LASV entry inh: 1.58µM; Shiga toxin inh: 40.6; MARV entry inh: 1.26µM; CHX counter: 38.1

Results for Cc1ccc(OCCn2cnc3cc([N+](=O)[O-])ccc3c2=O)cc1 ?
LASV entry inh: inactive; Shiga toxin inh: inactive; MARV entry inh: inactive; CHX counter: inactive

What do the screens show for `CCn1nnc(NC(=O)c2ccc(C(C)(C)C)cc2)n1`?
LASV entry inh: inactive; Shiga toxin inh: inactive; MARV entry inh: inactive; CHX counter: 36

What do the screens show for `COc1ccc(/C=N/NC(=O)C(=O)N2CCCC2)cc1`?
LASV entry inh: inconclusive; Shiga toxin inh: inactive; MARV entry inh: inactive; CHX counter: 36

How did CCc1ccccc1NC(=O)CN1C(=O)c2ccccc2Sc2ncccc21 do in these assays?
LASV entry inh: inactive

Results for Cc1ccc(C(C)(C)NC(=O)C2CCC(=O)N(Cc3ccccc3F)C2)cc1 (centres undefined) ?
LASV entry inh: inactive; Shiga toxin inh: inactive; MARV entry inh: inactive; CHX counter: 16

Results for Cc1cc2oc(=O)cc(C)c2cc1NC(=O)CCC(=O)O ?
LASV entry inh: inactive; Shiga toxin inh: inactive; MARV entry inh: inactive; CHX counter: inactive

What do the screens show for `COc1ccc(-c2nc3n(c2C)Cc2ccccc2-3)cc1`?
LASV entry inh: inconclusive; Shiga toxin inh: 130; MARV entry inh: inconclusive; CHX counter: 39

What do the screens show for `COc1nc(-c2ccc(C)cc2)ccc1-c1noc(-c2ccccc2Br)n1`?
LASV entry inh: inconclusive; MARV entry inh: inactive

How did Cc1ccc(OCC(=O)Nc2ccc3nc(Nc4cccc(Cl)c4)cc(C)c3c2)cc1 do in these assays?
LASV entry inh: inconclusive; MARV entry inh: inactive

What do the screens show for `COc1ccc(C(=O)C=Cc2cccs2)c(O)c1`?
LASV entry inh: inactive; MARV entry inh: inconclusive

How did CN([C@H]1CCS(=O)(=O)C1)S(=O)(=O)c1cccc2nsnc12 do in these assays?
MARV entry inh: inactive

What do the screens show for `O=C(O)c1ccccc1NN=C1CCCCC1`?
LASV entry inh: inconclusive; Shiga toxin inh: 109.6; MARV entry inh: inactive; CHX counter: 56.8

Results for Cc1cc(C)n2nc(CC#N)c(C#N)c2n1 ?
LASV entry inh: inactive; Shiga toxin inh: inactive; MARV entry inh: inactive; CHX counter: inactive

Results for COc1cccc(CNC(=O)CCC2CCCN(C(=O)c3cccnc3SC)C2)c1 (centres undefined) ?
Shiga toxin inh: inactive; CHX counter: inactive

Results for Cc1sc2ncnc(N/N=C/c3cccc(O)c3)c2c1C ?
LASV entry inh: inactive; Shiga toxin inh: 29.4; MARV entry inh: 3.16µM; CHX counter: 42.3

How did COc1ccc(N(C(=O)c2snc(C(N)=O)c2N)C(C(=O)NCc2ccc(F)cc2)c2ccc(C)o2)c(OC)c1 (centres undefined) do in these assays?
LASV entry inh: 8.91µM; Shiga toxin inh: inactive; MARV entry inh: 12.6µM; CHX counter: inactive

What do the screens show for `COC(=O)c1ccc(CSc2nc3ccccc3[nH]2)o1`?
LASV entry inh: inactive; Shiga toxin inh: inactive; MARV entry inh: inactive; CHX counter: 11

What do the screens show for `CC1CCCC(C)N1C(=O)COC(=O)Cc1c[nH]c2ccccc12` (centres undefined)?
LASV entry inh: inactive; MARV entry inh: inactive
